Test results published in PubChem BioAssay (NCATS).
Records with an inconclusive call do not appear. Calls of active or inactive are those of the source. Calls come from the whole dose curve; as a rule, active = well fitted inhibition curve with a large enough effect; inconclusive = small, poorly fitted or top-dose-only effect; inactive = no such curve, though single readings can be large or run the other way.

assay: Counterscreen for APE1 Inhibitors: Fluorescent Dye Displacement Validation Assay (AID 1707); conditions: fluorescent dye displacement from DNA; series mostly up to 57.1 µM
Source text: In order to distinguish true inhibitors of DNA-processing enzymes from promiscuous DNA-binding compounds among screening assay hits, we developed a homogeneous and miniaturized assay based on fluorescent dye displacement test as originally described by Tse and Boger (Accounts of Chemical Research (2004) 37: 61-69). The assay is based on the strong enhancement of fluorescence when Thiazole Orange (ThO) binds to double-stranded DNA: conversely, in the presence of a DNA-binding compound, Thiazole Orange is displaced from the DNA and its fluorescence is reduced.
Buffer. 50 mM Tris-HCl (pH7.5) containing 50mM NaCl, 2 mM MgCl2, and 0.01% Tween-20.
Buffer containing 250 nM ThO in columns 3 and 4 as negative control (no dsDNA).
Reaction mixture: 250 nM ThO and 50 nM dsDNA at final concentration dispensed throughout the plate: in columns 1, 2, 5-48. Column 1 is neutral (100% activity).
5''TAMRA- TC ACC FTC GTA CGA CTC
3'' AG TGG GAG CAT GCT GAG
where F denotes tetrahydrofuran.
Control: Pintool transfer of control compound WB64 (W4761, Sigma-Aldrich) to column 2 of all assay plates as a two-fold 16-point dilution in duplicate (concentration range 5.75 uM - 0.175 nM).
Four uL of reaction mixtures were dispensed to 1536-well Greiner black solid bottom plates. Compounds (23 nL) were transferred […] in order to measure the endpoint fluorescence using 480 nm excitation and 540 nm emission fluorescence protocol.

| SMILES | outcome |
| --- | --- |
| CC(C)(C)c1ccc(C(O)CCCN2CCC(C(O)(c3ccccc3)c3ccccc3)CC2)cc1 (configuration not stated) | inactive |
| C[N+](C)(C)CCCCCC[N+](C)(C)C | inactive |
| NC(N)=Nc1nc(CSCC/C(N)=N/S(N)(=O)=O)cs1 | inactive |
| CC(=O)c1ccc(S(=O)(=O)NC(=O)NC2CCCCC2)cc1 | inactive |
| O=C1NCC2(CCN(CCc3ccccc3)CC2)O1 | inactive |
| CCCCC1C(=O)N(c2ccccc2)N(c2ccccc2)C1=O | inactive |
| O=c1c(-c2ccc(O)cc2)coc2cc(O)ccc12 | inactive |
| CC(=O)CCCCn1c(=O)c2c(ncn2C)n(C)c1=O | inactive |
| Clc1ccc(Cn2c(CN3CCCC3)nc3ccccc32)cc1 | inactive |
| CCN(CC)C(=O)c1ccc(O)c(OC)c1 | inactive |
| CCN(CC)CCOC(=O)c1ccc(N)cc1 | inactive |
| Cc1cccc(C)c1OCC(C)N (configuration not stated) | inactive |
| CCCNC(=O)NS(=O)(=O)c1ccc(Cl)cc1 | inactive |
| CC1(C)CCC2=C(O1)c1ccccc1C(=O)C2=O | inactive |
| NCCS | inactive |
| O=C(O)CCc1nc(-c2ccccc2)c(-c2ccccc2)o1 | inactive |
| COc1ccccc1N1CCN(CCCNc2cc(=O)n(C)c(=O)n2C)CC1 | inactive |
| CC(C)NCC(O)COc1cccc2[nH]ccc12 (configuration not stated) | inactive |
| COc1cccc(-c2cc(=O)c3ccccc3o2)c1N | inactive |
| CC/C(=C(\c1ccccc1)c1ccc(OCCN(C)C)cc1)c1ccccc1 | inactive |
| CC(=O)N[C@@H](CS)C(=O)O | inactive |
| COC(=O)[C@@H]1[C@H]2C[C@H]3c4[nH]c5ccccc5c4CCN3C[C@@H]2CC[C@@H]1O | inactive |
| CC1=C(/C=C/C(C)=C/C=C/C(C)=C/C(=O)Nc2ccc(O)cc2)C(C)(C)CCC1 | inactive |
| O=C1NC(=O)C(c2ccccc2)(c2ccccc2)N1 | inactive |
| CCN1CCC[C@H]1CNC(=O)c1cc(S(N)(=O)=O)ccc1OC | inactive |
| CN(C)CCC(c1ccccc1)c1ccccn1 (configuration not stated) | inactive |
| CCN(CC)CCNC(=O)c1ccc(N)cc1 | inactive |
